Reference: PubChem BioAssay (NCI)
About 83,000 compounds went through this panel and 20% of them were active in at least one assay; those are over-represented in the sample as a whole.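 How to read the values: 0–100, growth inhibition (40 = 60% inhibited); 0, no net growth; -100 to 0, cell death (-40 = 40% of starting cells died; -100 = all dead).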 Unmarked numbers belong to inactive results. Calls of active or inactive are those of the source. Rule for the calls: active = growth percent below 10; inactive = the rest.

Key:
Test in all cases: NCI-60 one-dose screen, 48 h (100 = growth as untreated, 0 = no growth, -100 = all killed)
Conditions in all cases: 10 µM unless noted
[1] = tested on: NCI-H23 lung
[2] = tested on: NCI-H226 lung
[3] = tested on: NCI-H322M lung
[4] = tested on: HOP-62 NSCLC
[5] = tested on: NCI-H460 lung
[6] = tested on: NCI-H522 lung
[7] = tested on: A549/ATCC NSCLC
[8] = tested on: 786-0 renal
[9] = tested on: COLO 205 colon
[10] = tested on: HOP-92 NSCLC

Row | Structure (SMILES) | growth [1] | growth [2] | growth [3] | growth [4] | growth [5] | growth [6] | growth [7] | growth [8] | growth [9] | growth [10]
1 | CCOC(=O)C1=C(c2ccccc2)N=C2SC=C(c3cccc([N+](=O)[O-])c3)N2C1c1ccc(O)cc1 (centres undefined) | 96.5% | 96.8% | 96.3% | 98.6% | 101% | 93.8% | 100% | 96.5% | 116% | –
2 | COc1ccc(/C=N/NC(=O)Cn2nnc3ccccc32)cc1 | 101% | 96.4% | 89.1% | 99.9% | 96.6% | 90.9% | 96.5% | 103% | 109% | –
3 | COc1ccc(CNc2ccc3nc(CCC4CCCCC4)[nH]c3c2)cc1 | 77.5% | 73.8% | 91.2% | 75.8% | 88.6% | 67.1% | 80.2% | 62.7% | -23.9% (active) | –
4 | CNC1=C(Br)C(=O)c2c(C(=O)OC)c(C)nc(C)c2C1=O | 31.8% | 86.3% | 81.5% | 99.9% | 30.4% | 64.3% | 58.1% | 102% | 30.9% | –
5 | CCOC(=O)CCC(=O)P(=O)(O)O | 116% | 110% | 103% | 97.8% | 113% | 84.7% | 96.9% | 98.6% | 93.9% | –
6 | Cc1ccccc1NC(=O)Cn1cc(CN2CCN(c3ccnc4cc(Cl)ccc34)CC2)nn1 | 99.2% | 90.9% | 103% | 90.7% | 98.6% | 102% | 106% | 104% | 99% | –
7 | O=C1c2c(c3c4cc(F)ccc4oc3c3[nH]c4ccccc4c23)C(=O)N1O | 23.4% | 59.3% | 57.7% | 24.2% | 5.01% (active) | 30.5% | 54.2% | 47.6% | 57.7% | –
8 | CC1(C)CCC[C@]23C(=O)O[C@](O)(C(=O)C4=C[C@@](C)(/C=C/CCCc5ccc6ccc7cccc8ccc5c6c78)CC[C@@]42O)[C@@H]13 | -60.6% (active) | -69.5% (active) | -98.6% (active) | -66.1% (active) | -74.5% (active) | -62.6% (active) | -70.5% (active) | -79.3% (active) | -72.4% (active) | –
9 | COc1ccc(/C=C/C(=O)c2ccc(-n3cc(CN4CCN(c5cc6c(cc5F)c(=O)c(C(=O)O)cn6C5CC5)CC4)nn3)cc2)cc1 | 78.7% | 67.3% | 72.8% | 75.6% | 77.9% | 67.6% | 66.1% | 71.9% | 98.2% | –
10 | COCCNC(=O)Cc1cc(-c2ccc(Cl)cc2)n(-c2ccccc2)c1C | 73.6% | 89.8% | 95.4% | 2.89% (active) | 94% | 58.8% | 82.1% | 88.7% | 96.3% | –
11 | N=C(N)c1ccc(-c2ccc(-c3ccc(Cl)cc3Cl)s2)nc1 | 85.2% | 91.7% | 60.9% | 90.7% | -60.1% (active) | 29% | – | 85.4% | -27.1% (active) | 84.2%
12 | COc1cccc(-c2cc(-c3ccc(Nc4nc(Nc5ccc(Cl)cc5)nc(Nc5ccc(Cl)cc5)n4)cc3)nc(N)c2C#N)c1 | – | – | – | – | 69% | – | – | – | – | –
13 | COc1cc(OC)cc(C(=O)Nc2cnc(Nc3ccc(N4CCOCC4)nc3)nc2Oc2ccc(C(F)(F)F)cc2)c1 | – | – | – | – | 31.1% | – | – | – | – | –
14 | COc1ccc(-c2cc(-c3ccc(N(C)C)cc3)nc(NC(=O)c3cccnc3)n2)cc1 | 105% | 98.8% | 93% | – | 96.1% | 93% | 105% | 103% | 104% | 124%
15 | c1ccc2c(-c3cnn4cc(-c5ccc(N6CCNCC6)cc5)cnc34)ccnc2c1 | -13.7% (active) | -54.8% (active) | -55.5% (active) | – | -70% (active) | -50% (active) | – | -91.9% (active) | -58% (active) | -59.2% (active)
16 | C=C(C)[C@@H]1CC[C@]2(C#N)CC[C@]3(C)[C@H](CC[C@@H]4[C@@]5(C)CCCNC(C)(C)[C@@H]5CC[C@]43C)[C@@H]12 | 82.7% | 96.6% | 88.7% | – | 11.1% | 91.5% | 73.2% | 84.5% | -67.8% (active) | 51%
17 | NS(=O)(=O)Oc1cccc(-c2nc3sccn3c2-c2ccccc2)c1 | 76.2% | 85.4% | 89.7% | – | 38.9% | 61.5% | 52.6% | 65.5% | 69.7% | 45.8%
18 | CC/C(=C(/c1ccc(Cl)cc1)c1ccc(OCCN(CC)CC)cc1)c1ccc(OC)cc1 | 48.7% | 80.5% | 66.9% | – | 16.6% | 66.6% | – | 49.5% | 22.2% | 51.7%
19 | Cc1ccc(C23CCC(=O)N2CCc2cncn23)cc1 (centres undefined) | 97.4% | 96.2% | 99.3% | – | 110% | 87.9% | 96.7% | 108% | 98.6% | 87.2%
20 | N#C/C(=N\Nc1ccccc1)C(=O)Nc1cc(-c2ccccc2)nn1-c1ccccc1 | 6.94% (active) | 25.6% | 8.62% (active) | – | 6.6% (active) | 15.4% | 30.4% | 50.5% | 48.4% | -18.6% (active)
21 | N=C(N)c1ccc(-c2ccc(-c3ccccc3)s2)nc1 | 94.1% | 92.8% | 80.4% | – | 23.1% | 83.9% | 83.8% | 91.3% | -6.33% (active) | 70.2%
22 | CC(C)(C)[C@H](OCc1cn([C@H]2C[C@@H](O)[C@@H](CO)O2)c(=O)[nH]c1=O)c1ccc(C#Cc2ccccc2)cc1[N+](=O)[O-] | 90.2% | 99.3% | 47.6% | – | 10.1% | 45% | – | 27.8% | 79.1% | 58.1%
23 | COc1cccc2cc(N(C)c3nc(C)nc4c3CCC4)ccc12 | 22.4% | 25.8% | 59.1% | – | 6.85% (active) | -16.9% (active) | 14.8% | 3.77% (active) | -66.4% (active) | 0.483% (active)
24 | Cc1ccc(S(=O)(=O)N(CCC(=O)O)c2ccccc2)cc1 | 112% | 109% | 122% | – | 112% | 109% | 104% | 94.3% | 132% | 102%
25 | O=[N+]([O-])c1ccc(Oc2cccc3c(Oc4ccc([N+](=O)[O-])cc4[N+](=O)[O-])cccc23)c([N+](=O)[O-])c1 | 75.3% | 83.9% | 92.4% | – | 93.4% | 74.6% | 83% | 108% | 102% | 62%
26 | CCOC(=O)CC1CSC(N/N=C(/C)c2cccc(C(F)(F)F)c2)=N1 (centres undefined) | 103% | 99.6% | 89.6% | – | 110% | 82.2% | 87.7% | 97% | 107% | 100%
27 | O=C(Nc1ncc(Cc2ccc(Cl)cc2)s1)c1ccc2c(c1)OCCO2 | 37% | 23.5% | 46.8% | – | 8% (active) | 2.46% (active) | 18% | 38.7% | -13.7% (active) | 60.6%
